FAS TE block: inhibitors of human fatty acid synthase thioesterase domain; P49327; recombinant FAS-TE, OMFH fluorogenic substrate, fluorescence endpoint; inhibition, % at 15 µM; actives 0.67% (n = 360,000);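 active = compounds whose normalised, plate-corrected inhibition of enzyme fluorescence in the single-dose primary screen is 50% or more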;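 also: 0% = DMSO with enzyme and 100% = substrate without enzyme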
MIN6 prolif: inducers of beta-cell replication in MIN6 cells; MIN6 cells proliferation, ATPlite luminescence, 48 h; cells starved in 0.2% serum; 100% = growth in 10% serum; actives 0.29% (n = 330,000); proliferation, % at 10 µM;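 active = compounds whose signal lies at least 3.5 SD above the mean of all wells on their plate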;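 also: 0% = DMSO-treated cells in low-serum medium and 100% = 10% serum control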
MPTP block: permeability transition pore inhibition; actives 1.4% (n = 360,000); AID 602449; isolated mouse mitochondria, Ca2+ swelling absorbance, 30 min; inhibition, % at 10 µM;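 active = inhibition of 50% or more, scaled per plate between neutral and stimulator controls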;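 also: 0% = DMSO wells given calcium and 100% = 1 mM EGTA wells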
pCIP destab: lowers stability of the mouse p/CIP coactivator protein | decrease of EGFP signal, % at 10 µM | Q05BA5 | actives 0.01% (n = 290,000) | AID 1984 | F442A p/CIP-EGFP cells, EGFP fluorescence, 16 h;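 active = EGFP signal decrease of at least 30% at 10 µM or well 3 SD below plate mean, unless failing retest; inactive = the rest, including hits failing retest or dose response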
NR3A LBD binder: NR3A (human) ligand-binding domain modulation. Tm shift relative to glycine control, % at 25 µM. actives 2.5% (n = 340,000). AID 1259313. NR3A LBD differential scanning fluorimetry, Tm shift; 0% = protein alone, 100% = glycine-bound protein;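 active = melting temperature shift of at least 10% of the positive control shift, at one fixed dose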
MPTP counter: Rhodamine 123 counter-screen of mitochondrial pore hits; shares compounds with MPTP block; isolated mitochondria, membrane potential, Rhodamine 123 fluorescence; inhibition, % at 10 µM; actives 78% (n = 5,000); AID 624504; in the data active = inhibition above about 22%;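 also: 0% = DMSO vehicle and 100% = positive control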
MPTP swell DR: MPTP inhibition, dose response swelling confirmation | IC50, µM | isolated mitochondria swelling, absorbance | actives 58% (n = 780) | shares compounds with MPTP block; in the data active = IC50 below about 20 µM
MPTP cs DR: active in counter-screen for permeability transition pore inhibitors | shares compounds with MPTP block | isolated mitochondria counterscreen, fluorescence read-out | IC50, µM | actives 49% (n = 780); in the data active = IC50 below about 80 µM
* hit, by the source's call; i = inactive; / = no result shown. This is a sample that favours compounds with a hit; in the whole collection about 4.1% have one here.

SMILES	FAS TE block	MIN6 prolif	MPTP block	pCIP destab	NR3A LBD binder	MPTP counter	others
CCOc1cc(/C=N/NC(N)=O)ccc1OCC(=O)Nc1ccc(C)c(C)c1	0	-2	1	-13	-2	/
COc1ccc2nc(NC(C)=O)sc2c1	-4	2	-2	2	1	/
CCCC(=O)N1CCCC1(C)C(=O)Nc1ccc(-n2cncn2)cc1 (stereo not given)	-6	/	1	/	/	/
COc1cc(CNC(=O)Nc2nnc([C@H]3C[C@H](O)[C@@H](CO)O3)s2)cc(OC)c1OC	-10	/	-1	/	/	/
COc1ccc(CCNc2ncnc3sc(C)cc23)cc1OC	-2	-4	101*	-14	3	96*
Cc1ccc(NC(=O)c2cc(S(=O)(=O)NCCc3ccccc3)ccc2F)cc1Cl	25	-6	56*	4	24*	71*
O=C(CSc1nc2nc(-c3cccs3)cc(C(F)(F)F)c2c(=O)[nH]1)Nc1ccc(F)c(F)c1	37	-6	76*	-6	35*	50*
O=C(CSc1cccs1)Nc1ccc2ccccc2c1	19	-2	10	-10	5	/
CCCCNC(=S)Nc1ccc(Cl)cc1	-5	-1	83*	-7	-2	81*
CC1(C(=O)NCc2ccccc2)CCC(=O)N1CCOc1ccccc1 (stereo not given)	-13	/	0	/	/	/
COc1ccc(S(=O)(=O)NCC(c2ccco2)N2CCc3ccccc32)cc1 (stereo not given)	19	-4	1	/	-9	/
OC(COc1ccc2cc(Br)ccc2c1)CN1CCCC1 (stereo not given)	-2	-5	88*	7	2	-6	MPTP swell DR=9.4*;MPTP cs DR=>80
O=C(N/N=C/c1ccccc1)c1ccco1	-1	-1	-1	-6	-1	/
N#Cc1c(NC(=S)NC(=O)c2ccccc2)sc2c1CCC2	-6	2	58*	-5	11*	37*
Cc1cccc2sc(NC(=O)C3CCN(S(=O)(=O)c4cc([N+](=O)[O-])ccc4Cl)CC3)nc12	46	0	100*	-22	2	75*
COc1cccc(C(=O)C(=O)N2CCN(C(=O)OCc3ccccc3)CC2)c1	/	/	-1	/	/	/
Cc1ccc(OCC(=O)N2CCN(c3nnc(-c4ccc(C)cc4)c4ccccc34)CC2)cc1	16	-6	84*	-3	-12	22*
CC(C)(C)c1ccc(Oc2ccc(NC(=O)c3cccs3)cn2)cc1	22	-4	54*	-10	3	44*
COc1ccccc1NS(=O)(=O)c1cccc(NC(=O)Nc2ccc(Cl)cc2)c1	33	-6	83*	-2	18*	72*
COC(=O)/C(C#N)=C/c1c(N2CCN(Cc3ccc4c(c3)OCO4)CC2)nc2c(C)cccn2c1=O	-6	-3	2	-18	-1	/
CC1CC2(CC(CN(C3CCCCC3)C3CCCCC3)OC2=O)C(=O)O1 (stereo not given)	2	/	0	/	/	/
CN(C(=O)c1ccc(NC(=O)Cc2ccc(NC(=O)C3CCN(C(=O)CCc4ccccc4)CC3)cc2)cc1)C1CC1	-9	-3	1	/	-1	/
C=CCN(C(=O)c1cccc(S(=O)(=O)N2CCN(C)CC2)c1)c1nc(-c2ccccc2)cs1	24	-3	73*	4	-1	6	MPTP swell DR=i;MPTP cs DR=76*
O=C(Nc1ccccc1)Nc1ccc(Cl)nc1Cl	4	-4	73*	/	0	88*
Cc1cccc(NC(=O)Cn2cnc3c(oc4ccccc43)c2=O)c1	-6	2	0	-50	2	/
SMILES	FAS TE block	MIN6 prolif	MPTP block	pCIP destab	NR3A LBD binder	MPTP counter	others
O=C(NCc1cccnc1)Nc1cccc([N+](=O)[O-])c1	3	1	2	-8	-5	/
OC1c2c(F)cccc2N=C2CCCCN21 (stereo not given)	-5	/	-2	/	/	/
Cc1cc(C)c2nc(SCc3ccc([N+](=O)[O-])cc3)nc(C)c2c1	9	-4	5	-9	2	/
FC(F)(F)c1cnc(N2CCN(C(=S)NCc3ccccc3)CC2)c(Cl)c1	16	-1	54*	-6	-6	51*
Cc1cc(/C(N)=N/OC(=O)Nc2cccc(C(F)(F)F)c2)no1	2	7	72*	-7	0	88*
CN(C)CCCOc1nn(Cc2ccccc2)c2ccccc12	-1	-2	75*	0	-1	-4
COc1cccc(Nc2c(Nc3cccc(OC)c3)c(=O)c2=O)c1	0	0	1	-3	6	/
Cc1ccc(NC(=O)CSc2ccccc2NC(=O)c2cccc(Cl)c2)cc1Cl	-8	-4	80*	3	-5	-5	MPTP swell DR=>100;MPTP cs DR=6.3*
O=C(Nc1ccc(F)cc1)Nc1cc(OCC(F)(F)F)cc(OCC(F)(F)F)c1	31	-7	97*	5	27*	70*
Cc1cccc2cc(CN(Cc3ccccc3)C(=S)NCCCN(C)C)c(=O)[nH]c12	-5	-4	4	-9	2	/
COc1ccc(-c2cnc3c(NC(C)=O)cc(-c4ccc(C(=O)N5CCOCC5)cc4)cn23)cc1OC	-2	/	0	/	/	/
CC(C)(C)C1CCC(OCC(O)CN2CCN(c3ccccc3)CC2)CC1 (stereo not given)	-2	-2	85*	-4	-1	-4	MPTP swell DR=>100;MPTP cs DR=>80
CC1(Oc2ccccc2)CCN(Cc2csc3ccccc23)C1 (stereo not given)	15	/	0	/	/	/
Nc1ccc2nc(SCC(=O)Nc3ccc(N4CCOCC4)c(Cl)c3)sc2c1	-4	-5	58*	8	18*	7	MPTP swell DR=18*;MPTP cs DR=28*
CC[C@H](C)Cc1cn([C@@H](CCCCN)C(=O)NCCCCCCCCCCC(=O)N2CCNCC2)nn1	-16	-3	89*	/	1	-13
C/C(Cl)=C\Cn1c(NCCc2ccccc2)nc2c1c(=O)n(C)c(=O)n2C	17	-4	54*	-4	-1	83*
CCc1nc2ccc(C(=O)NCCCN3CCCC3=O)cn2c1N(C=O)CC	-6	/	0	/	/	/
O=C(NC(=S)Nc1ccc(CN2CCCCC2)cc1)c1cccc(OCc2ccccc2)c1	19	-7	84*	-15	-4	-3	MPTP swell DR=i;MPTP cs DR=>80
CCOC(=O)C1CCNC(=O)C1=O (stereo not given)	-8	/	-3	/	2	/
COc1ccc(NC(=O)C2=CC(c3cccs3)=NS(=O)(=O)N2C)cc1	15	-1	2	0	0	/
O=C(CN1CCOCC1)Nc1ccc(-c2nc3ccccc3[nH]2)cc1	-4	-2	0	-1	-7	/
